Experimental data published in PubChem BioAssay (NCI).
About 83,000 compounds went through this panel and 20% of them were active in at least one assay; those are over-represented in the sample as a whole.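 Single-concentration screen, 48 h exposure, 96-well plates. Endpoint: percent growth. Below 10 = active.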 Calls of active or inactive are those of the source.

Assays:
Assay in all cases: NCI-60 one-dose screen, 48 h (100 = growth as untreated, 0 = no growth, -100 = all killed)
HCT-15 colon = details: 10 µM
HT29 colon = details: 10 µM
SNB-19 CNS = details: 10 µM
U251 CNS = details: 10 µM
PC-3 prostate = details: 10 µM
SK-MEL-5 melanoma = details: 10 µM
UACC-62 melanoma = test system: UACC-62 melanoma
LOX IMVI melanoma = details: 10 µM
SK-MEL-28 melanoma = details: 10 µM
SK-MEL-2 melanoma = details: 10 µM
EKVX NSCLC = details: 10 µM
SN12C renal = details: 10 µM
UO-31 renal = details: 10 µM
TK-10 renal = test system: TK-10 renal
ACHN renal = details: 10 µM
CAKI-1 renal = details: 10 µM
A498 renal = details: 10 µM
CCRF-CEM leukemia = details: 10 µM
MOLT-4 leukemia = details: 10 µM
SNB-75 CNS = details: 10 µM

Measured: growth

FC(F)(F)c1ccc2c(c1)N(CCCN1CCN(C3CC3)CC1)c1ccccc1S2
active: A498 renal 9.76%
inactive: HCT-15 colon 68.7% | HT29 colon 36.1% | SNB-19 CNS 43% | U251 CNS 25.8% | PC-3 prostate 48.5% | SK-MEL-5 melanoma 81% | UACC-62 melanoma; 10 µM unless noted 54% | LOX IMVI melanoma 37.6% | SK-MEL-28 melanoma 93.8% | SK-MEL-2 melanoma 90.4% | EKVX NSCLC 86.8% | SN12C renal 47.7% | UO-31 renal 17.6% | TK-10 renal; 10 µM unless noted 80% | ACHN renal 78.1% | CAKI-1 renal 17.3% | CCRF-CEM leukemia 26.5% | MOLT-4 leukemia 34%

Clc1ccc(-c2nnc(-c3cccc4ccccc34)o2)cc1
inactive: HCT-15 colon 80.1% | HT29 colon 89.3% | SNB-75 CNS 76.8% | U251 CNS 90.2% | SK-MEL-5 melanoma 93.7% | LOX IMVI melanoma 84.2% | SK-MEL-28 melanoma 107% | SK-MEL-2 melanoma 96.4% | EKVX NSCLC 34% | TK-10 renal; 10 µM unless noted 95.3% | ACHN renal 90% | CAKI-1 renal 81.6% | MOLT-4 leukemia 104%

C#CCSc1nnnn1-c1ccc(Br)c(C)c1
inactive: HCT-15 colon 95.4% | HT29 colon 89.7% | SNB-19 CNS 86.4% | U251 CNS 81.8% | PC-3 prostate 99.7% | SK-MEL-5 melanoma 88.3% | UACC-62 melanoma; 10 µM unless noted 65.6% | LOX IMVI melanoma 97.4% | SK-MEL-28 melanoma 124% | SK-MEL-2 melanoma 86.9% | EKVX NSCLC 35.7% | SN12C renal 71.8% | TK-10 renal; 10 µM unless noted 111% | ACHN renal 92.5% | A498 renal 124% | CCRF-CEM leukemia 87.5% | MOLT-4 leukemia 88.4%
active: UO-31 renal -93.1%

CC(=O)Nc1cccc(NC(C)=O)n1
inactive: HCT-15 colon 103% | HT29 colon 110% | SNB-75 CNS 106% | U251 CNS 102% | SK-MEL-5 melanoma 105% | UACC-62 melanoma; 10 µM unless noted 97.5% | LOX IMVI melanoma 103% | SK-MEL-28 melanoma 108% | EKVX NSCLC 104% | SN12C renal 99.7% | UO-31 renal 99.4% | TK-10 renal; 10 µM unless noted 111% | ACHN renal 105% | CAKI-1 renal 126% | A498 renal 100% | CCRF-CEM leukemia 90.3% | MOLT-4 leukemia 111%

CC(=O)Nc1c(C)cc(C)cc1C
inactive: HCT-15 colon 102% | HT29 colon 119% | SNB-75 CNS 89.2% | U251 CNS 99.3% | UACC-62 melanoma; 10 µM unless noted 107% | LOX IMVI melanoma 96.9% | SK-MEL-28 melanoma 112% | SK-MEL-2 melanoma 102% | EKVX NSCLC 101% | SN12C renal 111% | UO-31 renal 95.5% | TK-10 renal; 10 µM unless noted 104% | CAKI-1 renal 91.6% | A498 renal 109% | CCRF-CEM leukemia 107% | MOLT-4 leukemia 97.2%

O=C(CC(=O)c1ccccc1O)c1ccccc1
inactive: HCT-15 colon 74.4% | HT29 colon 87.8% | SNB-19 CNS 86.9% | U251 CNS 63.3% | PC-3 prostate 92.6% | SK-MEL-5 melanoma 77.6% | UACC-62 melanoma; 10 µM unless noted 91% | LOX IMVI melanoma 76.9% | SK-MEL-28 melanoma 99.3% | SK-MEL-2 melanoma 131% | EKVX NSCLC 76.8% | SN12C renal 85.7% | UO-31 renal 87.3% | TK-10 renal; 10 µM unless noted 87.8% | ACHN renal 99% | CAKI-1 renal 92.2% | A498 renal 98.6%

Cc1cc(N)ccc1-c1ccc(N)cc1C
inactive: HCT-15 colon 97.6% | HT29 colon 102% | SNB-19 CNS 107% | U251 CNS 110% | PC-3 prostate 73.8% | SK-MEL-5 melanoma 99.7% | UACC-62 melanoma; 10 µM unless noted 104% | LOX IMVI melanoma 88.2% | SK-MEL-28 melanoma 104% | SK-MEL-2 melanoma 86.3% | EKVX NSCLC 106% | SN12C renal 98.5% | UO-31 renal 77.1% | TK-10 renal; 10 µM unless noted 111% | ACHN renal 99.1% | CAKI-1 renal 94.8% | A498 renal 97.1% | CCRF-CEM leukemia 105% | MOLT-4 leukemia 103%

N#CCc1ccc([N+](=O)[O-])cc1
inactive: HCT-15 colon 105% | HT29 colon 104% | SNB-19 CNS 96.6% | U251 CNS 98.5% | PC-3 prostate 95.8% | SK-MEL-5 melanoma 101% | UACC-62 melanoma; 10 µM unless noted 92.8% | LOX IMVI melanoma 100% | SK-MEL-28 melanoma 106% | SK-MEL-2 melanoma 107% | EKVX NSCLC 97.8% | SN12C renal 101% | UO-31 renal 72.1% | TK-10 renal; 10 µM unless noted 107% | ACHN renal 103% | CAKI-1 renal 93% | A498 renal 90.7% | CCRF-CEM leukemia 100% | MOLT-4 leukemia 74.2%

C=C1CC/C=C(\C)C(=O)C[C@@H]2[C@@H]1CC2(C)C
active: UACC-62 melanoma; 100 µM -99.1% | TK-10 renal; 100 µM -73.6%
inactive: HCT-15 colon 99% | HT29 colon 112% | SNB-19 CNS 95.7% | U251 CNS 100% | PC-3 prostate 92.6% | UACC-62 melanoma; 10 µM 101% | LOX IMVI melanoma 89.7% | SK-MEL-28 melanoma 104% | SK-MEL-2 melanoma 102% | EKVX NSCLC 104% | SN12C renal 114% | UO-31 renal 88.3% | TK-10 renal; 10 µM 123% | A498 renal 85% | CCRF-CEM leukemia 69.3% | MOLT-4 leukemia 93.5%
